Laboratory results reported in PubChem BioAssay AID1159580 (chemical genetic matrix, 2015).
The whole screen tested about 5,500 compounds, of which about 2,000 (36%) were called active. About 18% were inconclusive and are not listed. Some of the results follow. Values without a mark were called inactive. Cut-off read from the data, not from the text of the source: active = normalized growth mostly below about 0.91 (no sharp cut-off); inconclusive = no clear call, values can overlap the other calls; inactive = mostly above about 0.92.

Experiment: chemical genetic growth profiling, strain panel (AID 1159580);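 note: tested at 20 µM; growth read once vehicle control cultures reached saturation at 30 °C; 1 = growth at the plate median or of vehicle wells; lower values mean less growth of the strain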
Settings: S. cerevisiae deletion strains, growth OD
[1] = locus YAL013W, strain DEP1, active compounds read low
[2] = locus YMR263W, strain SAP30, active compounds read low
[3] = locus YPL055C, strain LGE1, active compounds read low
[4] = locus YPL241C, strain CIN2, active compounds read low
[5] = locus YDL101C, strain DUN1, active compounds read low
[6] = locus YHR030C, strain SLT2, active compounds read low

CC[C@H]1CN2CCc3cc(OC)c(OC)cc3[C@@H]2C[C@@H]1C[C@H]1NCCc2cc(OC)c(OC)cc21
normalized growth [1]: 1.01
normalized growth (locus YAL040C, strain CLN3, active compounds read low): 0.999
normalized growth (locus YCL061C, strain MRC1 (second series), active compounds read low): 0.995
normalized growth (locus YDR363W, strain ESC2, active compounds read low): 0.999
normalized growth (locus YER002W, strain NOP16, active compounds read low): 1
normalized growth (locus YGR229C, strain SMI1, active compounds read low): 0.994
normalized growth [2]: 1.01
normalized growth (locus YMR307W, strain GAS1, active compounds read low): 1.01
normalized growth (locus YNL128W, strain TEP1, active compounds read low): 0.999
normalized growth (locus YNL175C, strain NOP13, active compounds read low): 1.03
normalized growth (locus YNL197C, strain WHI3, active compounds read low): 1.02
normalized growth (locus YNL224C, strain SQS1, active compounds read low): 1.02
normalized growth (locus YOR083W, strain WHI5 (second series), active compounds read low): 1.02
normalized growth [3]: 1.02
normalized growth [4]: 1

O=C(Nc1cc(C(F)(F)F)cc(C(F)(F)F)c1)C(Sc1ccccn1)c1ccccc1 (configuration not stated)
normalized growth [1]: 0.998
normalized growth (locus YBR229C, strain ROT2, active compounds read low): 0.983
normalized growth [5]: 0.987
normalized growth (locus YDL134C, strain PPH21, active compounds read low): 0.979
normalized growth (locus YDR150W, strain NUM1, active compounds read low): 1
normalized growth (locus YEL061C, strain CIN8, active compounds read low): 0.988
normalized growth (locus YGR078C, strain PAC10, active compounds read low): 0.989
normalized growth [6]: 0.982
normalized growth (locus YHR087W, strain rtc3, active compounds read low): 0.973
normalized growth (locus YJR043C, strain POL32, active compounds read low): 0.995
normalized growth (locus YJR075W, strain HOC1, active compounds read low): 1.01
normalized growth (locus YLR039C, strain RIC1, active compounds read low): 0.944
normalized growth (locus YLR058C, strain SHM2 (second series), active compounds read low): 0.978
normalized growth (locus YLR085C, strain ARP6, active compounds read low): 1.02
normalized growth (locus YLR262C, strain YPT6, active compounds read low): 0.962
normalized growth (locus YML094W, strain GIM5, active compounds read low): 0.953
normalized growth (locus YMR219W, strain ESC1, active compounds read low): 0.99
normalized growth [2]: 1.03
normalized growth (locus YNL153C, strain GIM3, active compounds read low): 1.01
normalized growth (locus YNL298W, strain CLA4 (second series), active compounds read low): 1.01
normalized growth (locus YNL322C, strain KRE1, active compounds read low): 0.991
normalized growth (locus YNR030W, strain Alg12, active compounds read low): 0.997
normalized growth (locus YOL006C, strain TOP1, active compounds read low): 0.997
normalized growth [3]: 1.03
normalized growth [4]: 0.98
normalized growth (locus YPR135W, strain CTF4, active compounds read low): 0.959

O=C(Nc1ccccn1)c1cc(-c2ccccc2)c(C(F)(F)F)s1
normalized growth (locus YAR019C, strain CDC15, active compounds read low): 0.954
normalized growth (locus YBL105C, strain PKC1, active compounds read low): 0.94
normalized growth (locus YBR135W, strain CKS1, active compounds read low): 0.947
normalized growth (locus YBR136W, strain MEC1, active compounds read low): 0.953
normalized growth (locus YBR160W, strain CDC28, active compounds read low): 0.939
normalized growth (locus YDL017W, strain CDC7, active compounds read low): 0.945
normalized growth (locus YDL028C, strain MPS1, active compounds read low): 0.95
normalized growth [5]: 0.944
normalized growth (locus YDL108W, strain KIN28, active compounds read low): 0.962
normalized growth (locus YDL132W, strain cdc53, active compounds read low): 0.942
normalized growth (locus YDL214C, strain PRR2, active compounds read low): 0.897
normalized growth (locus YDR052C, strain DBF4, active compounds read low): 0.955
normalized growth (locus YDR054C, strain cdc34, active compounds read low): 0.947
normalized growth (locus YDR226W, strain ADK1, active compounds read low): 0.965
normalized growth (locus YDR477W, strain SNF1, active compounds read low): 0.969
normalized growth (locus YER123W, strain YCK3, active compounds read low): 0.967
normalized growth (locus YER133W, strain GLC7, active compounds read low): 0.961
normalized growth (locus YFL009W, strain cdc4, active compounds read low): 0.955
normalized growth (locus YFL029C, strain CAK1, active compounds read low): 0.939
normalized growth (locus YFR003C, strain YPI1, active compounds read low): 0.95
normalized growth (locus YFR019W, strain FAB1, active compounds read low): 0.953
normalized growth (locus YFR028C, strain CDC14, active compounds read low): 0.959
normalized growth (locus YGR040W, strain KSS1, active compounds read low): 0.96
normalized growth (locus YGR052W, strain FMP48, active compounds read low): 0.971
normalized growth (locus YGR092W, strain DBF2, active compounds read low): 0.902
normalized growth [6]: 0.816 (active)
normalized growth (locus YHR079C, strain IRE1, active compounds read low): 0.877
normalized growth (locus YHR082C, strain KSP1, active compounds read low): 0.918
normalized growth (locus YHR205W, strain SCH9, active compounds read low): 0.836
normalized growth (locus YIL147C, strain SLN1, active compounds read low): 0.949
normalized growth (locus YJL095W, strain BCK1, active compounds read low): 0.916
normalized growth (locus YJL128C, strain PBS2, active compounds read low): 0.909
normalized growth (locus YJL157C, strain FAR1, active compounds read low): 0.948
normalized growth (locus YJR016C, strain ILV3, active compounds read low): 0.951
normalized growth (locus YJR066W, strain TOR1 (second series), active compounds read low): 1
normalized growth (locus YJR066W, strain TOR1, active compounds read low): 0.897
normalized growth (locus YKL048C, strain ELM1, active compounds read low): 0.948
normalized growth (locus YKL067W, strain YNK1, active compounds read low): 0.928
normalized growth (locus YKL101W, strain HSL1, active compounds read low): 0.929
normalized growth (locus YKL193C, strain SDS22, active compounds read low): 0.929
normalized growth (locus YKL203C, strain TOR2, active compounds read low): 1.01
normalized growth (locus YLR113W, strain HOG1, active compounds read low): 0.77 (active)
normalized growth (locus YLR133W, strain CKI1, active compounds read low): 0.941
normalized growth (locus YLR403W, strain SFP1, active compounds read low): 0.97
normalized growth (locus YML070W, strain DAK1, active compounds read low): 0.924
normalized growth (locus YMR001C, strain CDC5, active compounds read low): 0.921
normalized growth (locus YMR205C, strain PFK2 (second series), active compounds read low): 0.934
normalized growth (locus YMR277W, strain FCP1, active compounds read low): 0.928
normalized growth (locus YNL006W, strain LST8, active compounds read low): 0.94
normalized growth (locus YNL020C, strain ARK1, active compounds read low): 0.931
normalized growth (locus YNL161W, strain CBK1, active compounds read low): 0.934
normalized growth (locus YNL183C, strain NPR1, active compounds read low): 0.887
normalized growth (locus YNL207W, strain RIO2, active compounds read low): 0.935
normalized growth (locus YNL222W, strain SSU72, active compounds read low): 0.941
normalized growth (locus YNL307C, strain MCK1 (second series), active compounds read low): 0.897
normalized growth (locus YOL078W, strain AVO1, active compounds read low): 0.934
normalized growth (locus YOL136C, strain PFK27, active compounds read low): 0.893
normalized growth (locus YOR061W, strain CKA2, active compounds read low): 0.95
normalized growth (locus YOR119C, strain RIO1, active compounds read low): 0.945
normalized growth (locus YOR231W, strain MKK1, active compounds read low): 0.876
normalized growth (locus YOR329C, strain SCD5, active compounds read low): 0.935
normalized growth (locus YPL031C, strain PHO85, active compounds read low): 0.954
normalized growth (locus YPL153C, strain RAD53, active compounds read low): 0.963
normalized growth (locus YPL204W, strain HRR25, active compounds read low): 0.945
normalized growth (locus YPL209C, strain IPL1, active compounds read low): 0.938
normalized growth (locus YPL256C, strain CLN2, active compounds read low): 0.806 (active)
normalized growth (locus YPR025C, strain CCL1, active compounds read low): 0.942
normalized growth (locus YPR106W, strain ISR1, active compounds read low): 0.936
normalized growth (locus YPR111W, strain DBF20, active compounds read low): 0.975
normalized growth (strain NNK1, active compounds read low): 0.919
normalized growth (strain TSCII, active compounds read low): 0.938
